Compound activity from PubChem BioAssay.
MsrA inh – bovine MsrA enzyme inhibitors, primary screen, biochemical, absorbance, HTS. Methionine sulfoxide reductase A (Bos taurus). purified bovine MsrA, absorbance read-out. inhibition, % at 15.5 µM. actives 0.75% (n = 360,000). AID 651718, 2012;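 also: 0% = vehicle wells with enzyme and 100% = reference inhibitor wells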
HGIII-sPLA2 inh – human group III sPLA2 inhibitors, primary screen, biochemical, QFRET, BODIPY PC-A2 liposome substrate; Group 3 secretory phospholipase A2 (Homo sapiens), Q9NZ20; QFRET BODIPY PC-A2 liposome hydrolysis, fluorescence; inhibition, % at 12.2 µM; actives 0.56% (n = 370,000); AID 743126, 2013;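 active = inhibition above mean plus 3 SD of compounds lying within the high and low control bounds, cut at about 19% in these data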;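 also: 0% = median of test compound wells and 100% = no enzyme DMSO wells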
Target sequence (Q9NZ20 whole entry, looked up): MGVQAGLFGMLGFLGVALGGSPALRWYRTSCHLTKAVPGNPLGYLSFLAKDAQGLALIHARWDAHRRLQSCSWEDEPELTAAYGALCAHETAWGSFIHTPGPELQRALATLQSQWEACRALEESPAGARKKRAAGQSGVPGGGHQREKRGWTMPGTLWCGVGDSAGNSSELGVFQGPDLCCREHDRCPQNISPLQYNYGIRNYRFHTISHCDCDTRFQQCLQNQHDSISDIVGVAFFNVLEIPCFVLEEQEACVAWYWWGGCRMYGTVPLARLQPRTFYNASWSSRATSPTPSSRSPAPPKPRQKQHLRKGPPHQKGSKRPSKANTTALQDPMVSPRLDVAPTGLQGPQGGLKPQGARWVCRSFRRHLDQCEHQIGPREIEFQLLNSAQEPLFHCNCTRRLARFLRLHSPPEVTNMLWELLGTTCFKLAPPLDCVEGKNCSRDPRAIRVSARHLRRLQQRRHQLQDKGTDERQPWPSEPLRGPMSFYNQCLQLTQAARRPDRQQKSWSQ
rCAG RNA binder – binders of r(CAG) RNA repeats, primary screen, biochemical, fluorescence. r(CAG) RNA repeat, TO-PRO-1 dye displacement fluorescence. inhibition, % at 3 µM. actives 1.3% (n = 370,000). AID 651821, 2012;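 active = inhibition above the plate cutoff, the mean of all test compounds on that plate plus 3 SD, cut at about 35% in these data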;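 also: 0% = DMSO alone and 100% = 100 µM mitoxantrone as full dye displacement; higher means more dye released from RNA so lower well fluorescence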
bovine MsrA act – bovine MsrA enzyme activators, primary screen, biochemical, absorbance, HTS; activation, % at 10.6 µM; purified bovine MsrA, absorbance read-out; actives 0.3% (n = 360,000); AID 602163, 2012; Methionine sulfoxide reductase A (Bos taurus); in the data active = activation above about 7.5%;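 also: 0% = vehicle and 100% = reference activator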
MsrA conf – bovine MsrA inhibitors, retest, confirmation, biochemical, absorbance, HTS; shares compounds with MsrA inh; purified bovine MsrA, absorbance read-out; inhibition, % at 15.5 µM; actives 41% (n = 2,300);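 also: coupled to thioredoxin reductase with NADPH and selenocystamine and DMSO as substrate; 0% = vehicle only and 100% = full effect of reference inhibitor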
rCAG bind conf – small molecules binding CAG repeat RNA – biochemical, fluorescence, confirmation. shares compounds with rCAG RNA binder. r(CAG) RNA repeat, TO-PRO-1 dye displacement fluorescence. inhibition, % at 3 µM. actives 70% (n = 4,300). AID 652065, 2013;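 active = inhibition above a per-plate cutoff, the mean inhibition of sample wells plus 3 SD, cut at about 35% in these data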;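 also: loss of TO-PRO-1 fluorescence as compound displaces dye from 1x1 AA loop RNA; 0% = DMSO only wells and 100% = 100 µM mitoxantrone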
dCAG dye counter – displacement of TO-PRO-1 from CAG DNA duplex, counter-screen for rCAG RNA repeat binder project, biochemical, fluorescence, TO-PRO-1 dye, d(CAG) DNA oligo; shares compounds with rCAG RNA binder; d(CAG) DNA oligo TO-PRO-1 dye displacement; inhibition, % at 3 µM; actives 94% (n = 4,300);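 active = inhibition above its plate's cutoff, the mean test-well inhibition plus 3 SD, cut at about 4.8% in these data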;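 also: 0% = DNA dye mix with DMSO and 100% = 100 µM mitoxantrone; hits displace the dye from DNA and so lower well fluorescence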
Numbers without * were called inactive; . = no result given. The list is not random: actives were taken first. Their share in the collection is about 2.8%. Rule as the data show it, unless noted: active = inhibition above about 4.5%; inactive = the rest.

SMILES	MsrA inh	HGIII-sPLA2 inh	rCAG RNA binder	bovine MsrA act	MsrA conf	others
Cc1nc2ccc(NC(=O)c3cc([N+](=O)[O-])cc([N+](=O)[O-])c3Cl)cc2s1	5.5*	-9	94*	2	2	rCAG bind conf=55*;dCAG dye counter=22*
CC(=O)Nc1ccc(Nc2ccc3c4c(cc(=O)n3C)-c3ccccc3C(=O)c24)cc1	0	8	-3	-5	.
COc1cc2c(cc1OC)-c1cc(Nc3ccccc3C)nc(=O)n1CC2	3	5	5	-2	.
Cc1cc(/C=C2\SC(=S)NC2=O)c(C)[nH]1	0	7	35*	-9	.	rCAG bind conf=21;dCAG dye counter=6.9*
COc1ccc(-c2cc(C(F)(F)F)nc(SCC(=O)N(C)Cc3cn(C)nc3C)n2)cc1OC	6.0*	3	-8	-8	4
COc1ccc(/C=N/NC(=O)c2[nH]c3ccc(Cl)cc3c2-c2ccccc2)c(C(=O)O)c1OC	5.2*	-18	64*	-3	6.5*	rCAG bind conf=66*;dCAG dye counter=25*
O=S(=O)(O)c1ccc(N2N=C(c3ccccc3)CC2c2ccccc2)cc1 (configuration not stated)	5.8*	-74	79*	-5	3	rCAG bind conf=56*;dCAG dye counter=19*
Cc1ccc(S(=O)(=O)N2CCCC2CNC(=O)C(=O)NC2CCCC2)cc1 (configuration not stated)	-1	0	-3	2	.
CC(=O)Nc1ccc(C=NNc2ccc(S(=O)(=O)Nc3ccccc3C(=O)O)cc2[N+](=O)[O-])cc1	6.0*	-20	89*	-7	4.9*	rCAG bind conf=92*;dCAG dye counter=74*
O=C(c1cc(S(=O)(=O)N2CCCCC2)ccc1F)N1CCCCC1	.	.	.	-7	.
CNc1ccc(/C=C(\CCC(=O)O)c2nc3ccccc3s2)cc1[N+](=O)[O-]	4.8*	-23	78*	-6	5.4*	rCAG bind conf=82*;dCAG dye counter=39*
NS(=O)(=O)c1ccc(N/N=C/c2cn(-c3ccccc3)nc2-c2cccs2)cc1	7.0*	4	36*	-4	2	rCAG bind conf=25;dCAG dye counter=15*
CC(Sc1ncnc2sc(-c3ccccc3)cc12)C(=O)N1CCNC1=O (configuration not stated)	0	4	2	-4	.
Clc1cncc(Cl)c1N/N=C/c1ccncc1	4.9*	12	-2	-5	4
S=C(CN1CCCC1=S)N1CCOCC1	-1	0	-1	-1	.
O=C(CC1CCCC1)Nc1cc(S(=O)(=O)N2CCOCC2)ccc1O	0	-5	2	5	.
COc1ccc(C=NNC(=O)c2ccccc2NS(=O)(=O)c2cccs2)cc1O	5.1*	-21	36*	-4	3	rCAG bind conf=37*;dCAG dye counter=10*
Nc1nonc1-c1nc2ccccc2n1CC(=O)N/N=C/c1ccc(-c2cccc(C(=O)O)c2)o1	5.7*	-33	61*	-5	6.3*	rCAG bind conf=46*;dCAG dye counter=14*
Cc1ccc(NC(=S)NNC(=O)CSc2nnc(SCc3cccc4ccccc34)s2)cc1	.	-6	52*	.	.	rCAG bind conf=51*;dCAG dye counter=20*
Cc1ccc(-n2c(COc3ccccc3)n[nH]c2=S)cc1	0	5	1	-2	.
Cc1c(NS(=O)(=O)c2cccs2)cccc1-c1nc2cccnc2s1	1	-9	12	-2	.
COC(=O)c1ccc(NC(=O)CSc2nnc(COc3ccc4c(c3)CCCC4)o2)cc1	0	-2	4	-5	.
OC[C@@H]1[C@@H](c2ccc(Cl)cc2)C(c2ccccc2)=NN1c1ccccc1	0	-2	10	-3	.
O=C(N/N=C/c1ccccn1)c1cccc(S(=O)(=O)Nc2ccccc2Cl)c1	0	-27	24	-3	.
CC1OC(Oc2ccc3ccc(=O)oc3c2-c2c(O)ccc3cc(Oc4ccc5ccc(=O)oc5c4)c(=O)oc23)C(O)C(O)C1O (configuration not stated)	4.8*	1	38*	-5	4	rCAG bind conf=24;dCAG dye counter=8.7*
SMILES	MsrA inh	HGIII-sPLA2 inh	rCAG RNA binder	bovine MsrA act	MsrA conf	others
COc1cccc(NC(=O)CSc2ncc(S(=O)(=O)c3ccccc3)c(=O)[nH]2)c1	1	-5	20	-2	.
CCCCCCCCCCCCN1[C@@H](CC(C)=O)c2cc(C(F)(F)F)ccc2S1(=O)=O	-1	1	-1	-5	.
Nc1nonc1-n1nnc(C(=O)N/N=C/c2ccc(F)cc2)c1-c1ccc2c(c1)OCO2	1	-4	1	0	.
Cc1cc(C)n(C(=O)c2cc3sccc3[nH]2)n1	4.7*	-2	-2	-2	4
CCc1ccc(Nc2nnc(SCC(=O)NC(=O)c3cccn3C)s2)cc1	0	-10	8	-11	.
COc1ccc(N/C=C2\CCOC2=O)cc1	5.4*	-2	0	-14	4
Oc1c(Br)cc(/C=N/Nc2ccc(Cl)nn2)cc1Br	5.9*	11	10	-6	3
COc1cccc(/C=N/Nc2nc3ccccc3[nH]2)c1O	5.9*	12	2	-1	5.2*
CCCCCCCNC(=O)C1(CC2CC(c3ccc(Cl)cc3)=NO2)CCN(C(=O)C2CCCC2)CC1 (configuration not stated)	1	6	3	-6	.
NC(CSCc1ccccc1Cl)C(=O)O (configuration not stated)	1	9	1	-1	.
O=C(NCCc1ccccc1F)c1ccc2c(c1)OCCO2	0	14	-3	-1	.
C[n+]1ccccc1/C=C/c1ccc(F)c(F)c1	4	1	-5	-2	.
Cc1c(NC(=S)N/N=C/c2ccc(N(C)C)cc2)c(=O)n(-c2ccccc2)n1C	5.0*	1	2	-6	4.6*
Cc1cccc(C(=O)NC2CCN(C(=O)NCc3ccccc3)CC2)c1	1	3	-4	0	.
COC(=O)c1cccc(S(=O)(=O)N2CCC(c3nc4ccccc4o3)CC2)c1	-1	-69	-6	-9	.
CCN(CC)S(=O)(=O)c1cccc(-c2n[nH]c(=S)n2/N=C/c2ccc(OC)cc2)c1	7.7*	1	50*	-1	4	rCAG bind conf=46*;dCAG dye counter=12*
Cc1cccc(NC(=S)NC(=O)/C=C/c2ccco2)c1	25*	3	37*	-5	1	rCAG bind conf=29;dCAG dye counter=14*
COc1cccc2sc(NN)nc12	1	12	25	-4	.
Cc1nnc(N/N=C\c2ccc(-c3cccc(C(=O)O)c3)o2)n1N	5.0*	-4	1	3	6.0*
O=C(O)c1cccc(N/N=C/c2cn(-c3ccccc3)nc2-c2cccs2)c1	13*	-16	48*	-3	7.3*	rCAG bind conf=76*;dCAG dye counter=37*
COc1ccc(Nc2nc(-c3ccccc3O)nc3ccccc23)cc1	3	-11	38*	-2	.	rCAG bind conf=21;dCAG dye counter=6.9*
CCC(C)Oc1ccc(/C=C/c2[nH]c(=O)[nH]c(=O)c2[N+](=O)[O-])cc1OC (configuration not stated)	7.6*	-11	36*	-3	4.6*	rCAG bind conf=24;dCAG dye counter=4.9*
O=C(/C=C/c1ccco1)NC(=S)Nc1ccccc1	4	10	12	-4	.
